Records with an inconclusive call do not appear. Active and inactive are the calls of the source. Unless noted, calls follow the shape of the full dose curve.
Tests used:
[1] = Nuclear factor erythroid 2-related factor 2/antioxidant responsive element (Nrf2/ARE) small molecule agonists: qHTS cell viability counter screen in human keratinocytes (AID 1919968; active = well fitted curve in the direction sought with a large enough effect in the repeat runs; an effect the other way counts as inactive or inconclusive; also: nearly all actives have a fitted effect of over 55% in size)
Summary of the method: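 In human HaCaT keratinocytes stably expressing an ARE-driven luciferase, compound exposure lasted 23 h at 37 C under 5% CO2. Viable cells are quantified with a protease-based fluorogenic reagent (CellTiter-Fluor) read 1 h after addition.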

[2] = Nuclear factor erythroid 2-related factor 2/antioxidant responsive element (Nrf2/ARE) small molecule agonists: luciferase reporter gene qHTS assay in human keratinocytes (AID 1919969); also: nearly all actives have a fitted effect of over 35% in size; also: potency is read from the fitted curve at half-maximal effect
[3] = target: Gonadotropin-releasing hormone receptor (Homo sapiens) (UniProt P30968); test: Human gonadotropin-releasing hormone receptor (GnRHR) small molecule agonists, calcium flux assay in GnRHR-HEK293 cells (AID 1920063); also: nearly all actives have a fitted effect of over 35% in size
Summary of the method: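 Intracellular calcium rise is the read-out: engineered human GnRHR HEK293 cells, dye-loaded, are exposed to DMSO-dissolved compounds and fluorescence at Ex/Em 480/540 is tracked for 3 min.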

[4] = target: KiSS-1 receptor (Homo sapiens) (UniProt Q969F8); test: Human kisspeptin (KISS1R) small molecule agonists, calcium flux assay in KISS1R-HEK293 cells (AID 1920064; active = well fitted curve in the direction sought with a large enough effect in the repeat runs; an effect the other way counts as inactive or inconclusive)
Summary of the method: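 Concentration-response testing used 15 concentrations in triplicate on human KISS1R-expressing HEK293 cells. Calcium-dependent fluorescence (Ex/Em 480/540) was followed kinetically for 3 min after compound transfer.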

[5] = G protein-coupled receptor (GPCR) small molecule agonists, calcium flux assay: HEK293 wild type cell line counter screen (AID 1920065)
Summary of the method: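 Fluorescence intensity signals activation. After overnight (18 h) culture and a 1 h calcium dye load at 37 C, compounds are added by pin tool and the plate read at 480/540 nm for 3 min in 1 s steps.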

[6] = p53 small molecule agonists, cell-based qHTS assay with rat liver microsomes (AID 1963578)
Summary of the method: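 Read-out is beta-lactamase reporter fluorescence (LiveBLAzer, 2 h, room temperature, dark) in p53RE-bla cells treated 16 h at 37 C with compound, rat liver microsomes and NADPH, both 0.5 mg/mL final.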

[7] = p53 small molecule agonists, cell-based qHTS assay: qHTS cell viability counter screen (AID 1963581); also: nearly all actives have a fitted effect of over 45% in size
Summary of the method: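 Luminescence from CellTiter-Glo, reflecting ATP content, serves as the cytotoxicity measure; it is taken after the 2 h reporter substrate step in HCT-116 p53RE-bla cells dosed for 16 h at 37 C.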

[8] = p53 small molecule agonists, cell-based qHTS assay (AID 1963582; active = well fitted activation curve with a large enough effect in the signal ratio in the repeat runs, not every such curve was filed as active; the % refers to the signal ratio)
Summary of the method: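 After plating, p53RE-bla cells sat 5 h in the incubator; compounds or DMSO vehicle were pinned in; a 16 h incubation at 37 C followed; FRET substrate was added and, 2 h later at RT, fluorescence was measured.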

[9] = target: 5-hydroxytryptamine receptor 2A (Homo sapiens) (UniProt P28223); test: 5-hydroxytryptamine receptor 2A (HTR2A) small molecule antagonists, cell-based qHTS assay (AID 1963586); also: nearly all actives have a fitted effect of over 45% in size
Summary of the method: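 CHO cells stably expressing human HTR2A were plated for 18 h at 37 C, then loaded with calcium dye for 1 h. Compounds were preincubated 5 min at room temperature before DOI (4 nM solution) was added. Kinetic fluorescence was read for 3 min.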

[10] = target: 5-hydroxytryptamine receptor 2A (Homo sapiens) (UniProt P28223); test: 5-hydroxytryptamine receptor 2A (HTR2A) small molecule agonists, cell-based qHTS assay (AID 1963587); also: nearly all actives have a fitted effect of over 30% in size
Summary of the method: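 HTR2A-CHO cells, plated 18 h at 37 C/5% CO2, dye-loaded 1 h at 37 C; compounds in DMSO added by pin tool (agonist mode). Intracellular calcium flux read as kinetic fluorescence on FDSS over 2 min at 1 s intervals.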

[11] = target: Muscarinic acetylcholine receptor M1 (Homo sapiens) (UniProt P11229); test: Cholinergic receptor muscarinic 1 (CHRM1) small molecule antagonists, cell-based qHTS assay (AID 1963588); also: nearly all actives have a fitted effect of over 40% in size
Summary of the method: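 Compounds were tested at 15 concentrations in three independent runs. Dye-loaded CHRM1-CHO cells were exposed 5 min at room temperature before stimulation by acetylcholine added at 50nM. Intracellular calcium was read kinetically on FDSS for 3 min.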

[12] = target: Muscarinic acetylcholine receptor M1 (Homo sapiens) (UniProt P11229); test: Cholinergic receptor muscarinic 1 (CHRM1) small molecule agonists, cell-based qHTS assay (AID 1963589); also: nearly all actives have a fitted effect of over 35% in size
Summary of the method: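 Fluorescent calcium dye reports M1 activation in stably transfected CHO cells. Compounds, 15 concentrations, added after 1 h dye loading at 37 C; kinetic reading at 1 sec intervals.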

[13] = target: Beta-2 adrenergic receptor (Homo sapiens) (UniProt P07550); test: Adrenergic beta2 receptor (ADRB2) small molecule antagonists, cell-based qHTS assay (AID 1963592); also: series mostly up to about 92 µM; nearly all actives have a fitted effect of over 50% in size
Summary of the method: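 Assay format: CHO-ADRB2 cells, 18-20hr seeding at 37C/5% CO2, then compound plus 1nM isoproterenol agonist mix for 0.5hr RT. Homogeneous time-resolved fluorescence cAMP detection after 1hr, expressed as 665/615 nm ratio.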

[14] = target: D(2) dopamine receptor (Homo sapiens) (UniProt P14416); test: Dopamine D2 receptor (DRD2) small molecule agonists, cell-based qHTS assay (AID 1963594); also: nearly all actives have a fitted effect of over 35% in size
Summary of the method: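 HEK293 cells stably expressing DRD2 were cultured 24 h at 37 C, then given Ro20-1724 (0.1 mM final) and compounds for 10 min at room temperature. NKH477 (200nM) was then added for 30 min. cAMP was read by HTRF.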

[15] = p53 small molecule agonists, cell-based qHTS assay with human liver microsomes: qHTS cell viability counter screen (AID 1963579); also: nearly all actives have a fitted effect of over 45% in size
Summary of the method: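 Cells carrying the p53 response-element beta-lactamase reporter are treated for 16 h at 37 C with test compounds in the presence of human liver microsomes and NADPH (both 0.5 mg/mL final); ATP-based CellTiter-Glo luminescence then reports viability.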

[16] = p53 small molecule agonists, cell-based qHTS assay with rat liver microsomes: qHTS cell viability counter screen (AID 1963580); also: nearly all actives have a fitted effect of over 45% in size
Summary of the method: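 Luminescent ATP readout (CellTiter-Glo, 30 min at room temperature) reports viability of p53RE-bla HCT-116 cells after 16 h at 37 C with test compounds under metabolic activation by rat liver microsomes and NADPH at 0.5 mg/mL final each.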

[17] = cAMP Responsive Elements (CRE) small molecule agonists, cell-based qHTS assay (AID 1963590)
Summary of the method: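 Compound exposure lasted 3 h at 37 C/5% CO2 in CRE-bla HEK 293T cells grown in assay medium with 10% dialyzed FBS and 25 mM HEPES. Reporter signal came from LiveBLAzer B/G FRET substrate, 2 h, room temperature.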

[18] = cAMP Responsive Elements (CRE) small molecule antagonists, cell-based qHTS assay (AID 1963591; active = well fitted inhibition curve with a large enough effect in the signal ratio in the repeat runs, not every such curve was filed as active; the % refers to the signal ratio)
Summary of the method: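 Stimulation used NKH477 at a final 0.25 uM for 3 h in compound-treated CRE-bla HEK293T cells, seeded 18 h beforehand. Reporter activity was measured with LiveBLAzer B/G FRET substrate after 2 h at room temperature.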

[19] = target: D(2) dopamine receptor (Homo sapiens) (UniProt P14416); test: Dopamine D2 receptor (DRD2) small molecule antagonists, cell-based qHTS assay (AID 1963595; active = well fitted inhibition curve with a large enough effect in the signal ratio in the repeat runs, with a control signal flat; the % refers to the signal ratio)
Summary of the method: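 In this cell-based antagonist screen, compounds act for 10 min at room temperature before a 30 min challenge with 12 nM quinpirole and 200 nM NKH477. cAMP is quantified by HTRF competition in DRD2-HEK293 cells containing 0.1 mM Ro20-1724.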

[20] = p53 small molecule agonists, cell-based qHTS assay with human liver microsomes (AID 1963577)
Summary of the method: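 Compounds act here after metabolic activation: human liver microsomes and NADPH, both at 0.5 mg/mL final, were co-added to p53RE-bla cells. Incubation ran 16 h at 37 C, followed by LiveBLAzer detection.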
% is scaled to controls: 0 for no effect and ±100 for the full control effect.

Chain of 5-hydroxytryptamine receptor 2A (Homo sapiens) (P28223 whole entry, looked up): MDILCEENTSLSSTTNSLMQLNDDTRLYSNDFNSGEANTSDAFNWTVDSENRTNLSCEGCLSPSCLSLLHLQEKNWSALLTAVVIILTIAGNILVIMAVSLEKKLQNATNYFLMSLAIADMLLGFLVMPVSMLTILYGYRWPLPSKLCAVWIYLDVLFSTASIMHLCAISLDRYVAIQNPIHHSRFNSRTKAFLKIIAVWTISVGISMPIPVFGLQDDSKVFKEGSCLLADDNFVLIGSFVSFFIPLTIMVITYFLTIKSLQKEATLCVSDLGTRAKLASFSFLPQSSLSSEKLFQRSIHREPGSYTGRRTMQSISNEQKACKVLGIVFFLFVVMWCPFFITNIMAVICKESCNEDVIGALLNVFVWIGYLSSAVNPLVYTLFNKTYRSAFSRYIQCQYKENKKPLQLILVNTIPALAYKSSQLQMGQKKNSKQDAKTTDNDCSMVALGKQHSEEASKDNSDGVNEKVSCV
Chain of KiSS-1 receptor (Homo sapiens) (Q969F8 whole entry, looked up): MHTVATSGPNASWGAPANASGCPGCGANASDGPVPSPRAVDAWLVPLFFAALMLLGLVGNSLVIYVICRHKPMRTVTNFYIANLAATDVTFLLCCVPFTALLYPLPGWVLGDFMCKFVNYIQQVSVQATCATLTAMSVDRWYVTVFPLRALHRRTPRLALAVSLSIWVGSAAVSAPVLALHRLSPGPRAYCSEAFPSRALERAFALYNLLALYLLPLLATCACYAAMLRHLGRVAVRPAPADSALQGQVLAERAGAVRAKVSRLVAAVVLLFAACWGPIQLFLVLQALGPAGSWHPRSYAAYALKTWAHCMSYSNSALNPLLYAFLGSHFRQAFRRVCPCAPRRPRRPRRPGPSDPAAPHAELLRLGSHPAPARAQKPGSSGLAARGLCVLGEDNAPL
Chain of Gonadotropin-releasing hormone receptor (Homo sapiens) (P30968 whole entry, looked up): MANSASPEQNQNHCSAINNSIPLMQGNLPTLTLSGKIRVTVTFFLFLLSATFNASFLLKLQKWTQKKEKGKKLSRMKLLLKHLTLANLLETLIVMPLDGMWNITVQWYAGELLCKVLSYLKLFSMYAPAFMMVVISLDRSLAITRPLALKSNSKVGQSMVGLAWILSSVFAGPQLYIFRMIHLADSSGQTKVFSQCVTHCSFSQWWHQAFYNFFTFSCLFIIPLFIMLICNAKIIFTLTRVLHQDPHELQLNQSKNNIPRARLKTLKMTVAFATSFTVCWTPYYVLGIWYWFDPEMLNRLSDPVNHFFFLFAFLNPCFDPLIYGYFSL
Chain of D(2) dopamine receptor (Homo sapiens) (P14416 whole entry, looked up): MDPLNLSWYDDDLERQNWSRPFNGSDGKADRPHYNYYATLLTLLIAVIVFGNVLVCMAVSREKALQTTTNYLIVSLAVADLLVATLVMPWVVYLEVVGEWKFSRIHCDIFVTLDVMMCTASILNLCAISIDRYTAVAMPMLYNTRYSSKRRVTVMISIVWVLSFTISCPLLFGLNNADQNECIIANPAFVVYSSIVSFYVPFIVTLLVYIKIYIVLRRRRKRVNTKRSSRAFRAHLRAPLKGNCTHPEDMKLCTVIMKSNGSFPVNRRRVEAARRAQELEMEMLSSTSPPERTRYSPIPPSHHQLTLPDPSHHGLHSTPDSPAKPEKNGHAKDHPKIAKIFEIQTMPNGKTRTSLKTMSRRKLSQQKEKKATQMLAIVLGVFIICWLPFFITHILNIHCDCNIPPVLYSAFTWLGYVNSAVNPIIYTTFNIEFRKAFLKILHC
Chain of Muscarinic acetylcholine receptor M1 (Homo sapiens) (P11229 whole entry, looked up): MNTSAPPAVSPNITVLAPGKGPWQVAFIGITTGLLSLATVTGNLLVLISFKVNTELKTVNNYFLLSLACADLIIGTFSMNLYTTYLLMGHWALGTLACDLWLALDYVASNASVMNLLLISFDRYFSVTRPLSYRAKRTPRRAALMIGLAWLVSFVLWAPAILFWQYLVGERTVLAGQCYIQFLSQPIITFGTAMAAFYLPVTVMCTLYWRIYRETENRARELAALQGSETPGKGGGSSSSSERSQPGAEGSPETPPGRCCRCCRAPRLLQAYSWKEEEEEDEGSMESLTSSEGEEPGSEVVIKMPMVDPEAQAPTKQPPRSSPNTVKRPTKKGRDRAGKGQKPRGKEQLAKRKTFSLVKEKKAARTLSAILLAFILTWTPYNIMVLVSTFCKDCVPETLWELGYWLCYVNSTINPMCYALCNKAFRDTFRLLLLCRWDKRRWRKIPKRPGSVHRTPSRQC
Chain of Beta-2 adrenergic receptor (Homo sapiens) (P07550 whole entry, looked up): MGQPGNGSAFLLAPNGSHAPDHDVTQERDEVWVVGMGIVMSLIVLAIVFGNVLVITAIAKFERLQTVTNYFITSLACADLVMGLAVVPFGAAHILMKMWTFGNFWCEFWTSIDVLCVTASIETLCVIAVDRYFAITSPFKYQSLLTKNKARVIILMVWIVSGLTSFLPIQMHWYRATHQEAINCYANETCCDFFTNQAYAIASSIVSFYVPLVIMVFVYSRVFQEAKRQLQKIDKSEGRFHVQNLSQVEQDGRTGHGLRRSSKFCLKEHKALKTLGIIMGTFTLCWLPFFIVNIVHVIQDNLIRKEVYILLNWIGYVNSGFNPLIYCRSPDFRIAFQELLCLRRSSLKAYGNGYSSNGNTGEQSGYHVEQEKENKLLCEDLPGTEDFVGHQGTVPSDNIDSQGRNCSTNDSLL

CC(C)c1ccc2sc3ccccc3c(=O)c2c1
inactive: Potency [1] | Potency [3] | outcome [4] | outcome [5] | Potency [6] | Potency [7] | Potency [8] | Potency [9] | Potency [10] | Potency [11] | Potency [12] | Potency [13] | Potency [14]
active: Potency [2] 68.6 µM

FC(F)(F)C(F)(F)C(F)(F)C(F)(F)C(F)(F)C(F)(F)C(F)(F)C(F)(F)C(F)(F)C(F)(F)F
inactive: activity change, negative = cytotoxicity [1] 2.36% [at 8.39 µM] | activity, positive = activation [2] -2.47% [at 8.39 µM] | activity change [3] 0.129% [at 5.22 µM, stronger effect = higher value] | activation [4] -3.4% [at 6.97 µM] | activation [5] -1.63% [at 5.23 µM] | activation [6] -3.19% [at 5.99 µM] | activity change, negative = cytotoxicity [15] 2.89% [at 5.99 µM] | activity change, negative = cytotoxicity [16] -0.558% [at 5.99 µM] | activation [8] -0.0202% [at 5.99 µM] | activity, negative = inhibition [9] -16.5% [at 5.62 µM] | activation [10] 9.84% [at 7.02 µM] | activity, negative = inhibition [11] 8.35% [at 5.58 µM] | activation [12] -0.0294% [at 6.97 µM] | activation [17] -1.41% [at 8.39 µM] | activity change, negative = inhibition [18] -8.96% [at 8.39 µM] | activity change, negative = inhibition [13] 4.67% [at 8.39 µM] | activity change, negative = inhibition [19] 10.1% [at 8.38 µM]

O=C(O)P(=O)(O)O
inactive: Potency [1] | Potency [2] | Potency [3] | outcome [4] | outcome [5] | Potency [6] | Potency [15] | Potency [7] | Potency [8] | Potency [17] | Potency [18] | Potency [13] | Potency [14] | Potency [19]

Cc1cc(SC2=C(O)C[C@@](CCc3ccc(N)cc3)(C(C)C)OC2=O)c(C(C)(C)C)cc1CO
inactive: Potency [1] | Potency [2] | Potency [3] | outcome [4] | outcome [5] | Potency [16] | Potency [7] | Potency [9] | Potency [10] | Potency [11] | Potency [12] | Potency [14] | Potency [19]

Nc1nnc(-c2cccc(Cl)c2Cl)c(N)n1
inactive: Potency [1] | Potency [2] | Potency [3] | outcome [4] | outcome [5] | Potency [15] | Potency [16] | Potency [7] | Potency [17] | Potency [18] | Potency [14] | Potency [19]

CCCCCc1ccc(Cl)cc1
inactive: Potency [1] | Potency [2] | Potency [3] | outcome [4] | Potency [20] | Potency [6] | Potency [15] | Potency [16] | Potency [7] | Potency [8] | Potency [9] | Potency [10] | Potency [11] | Potency [12] | Potency [17] | Potency [18] | Potency [13] | Potency [14] | Potency [19]

CO[C@H]1O[C@H](CO)[C@@H](O)[C@H](O)[C@H]1O
inactive: Potency [1] | Potency [2] | Potency [3] | outcome [4] | outcome [5] | Potency [6] | Potency [16] | Potency [7] | Potency [8] | Potency [10] | Potency [11] | Potency [12] | Potency [17] | Potency [18] | Potency [13] | Potency [14] | Potency [19]

CCOc1nc(F)cc2nc(S(=O)(=O)Nc3c(Cl)cccc3C(=O)OC)nn12
inactive: Potency [1] | Potency [2] | Potency [3] | outcome [4] | outcome [5] | Potency [6] | Potency [15] | Potency [7] | Potency [8] | Potency [9] | Potency [10] | Potency [11] | Potency [12] | Potency [18] | Potency [13] | Potency [14] | Potency [19]

From PubChem BioAssay (Tox21)
